Gal4-VP16 FLuc: counter-screen for ROR gamma inhibitors: Gal4-VP16 reporter; 310,000 compounds, 3.5% hits; Drosophila S2 Gal4-VP16 UAS-luciferase, luminescence, 20 h; Potency, µM (top dose mostly 53.6 µM), for the others: at the highest dose activity, negative = inhibition, most hits filed as inhibitors; AID 2546;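 note: Gal4-VP16 expression switched on by copper sulfate through the metallothionein promoter; % is set by controls: 0 for no effect and ±100 for the full control effect; nearly all actives have a fitted effect of over 50% in size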
GLP1R cytotox: cytotoxicity in counter-screen for GLP-1R inverse agonists; Potency, µM (highest dose often 38.3 µM), for the others: at the top dose activity change, negative = inhibition, most hits filed as inhibitors; HEK293 cAMP-luciferase reporter cells, luminescence, 24 h; 410,000 compounds, 0.13% hits;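 note: loss of luciferase light is scored as toxicity; % is set by controls: 0 for no effect and ±100 for the full control effect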
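A 23 nL compound transfer followed 12 hours of cell culture at 37 deg C; exposure then lasted 24 hr. Luciferase assay detection reagent was dispensed and plates read for luminescence after a 12 min room-temperature wait.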
RORgamma inh: inhibitors of mouse ROR gamma transcriptional activity. P51450. Drosophila S2 Gal4-RORgamma UAS-luciferase reporter, 20 h. Potency, µM (top dose mostly 53.6 µM), without a hit: top-dose activity change, negative = inhibition, actives largely listed as inhibitors. 310,000 compounds, 5.4% hits. AID 2551; note: % is set by controls: 0 for no effect and ±100 for the full control effect; nearly all actives have a fitted effect of over 60% in size
Target sequence (P51450 whole entry, looked up, the tested form may be a part): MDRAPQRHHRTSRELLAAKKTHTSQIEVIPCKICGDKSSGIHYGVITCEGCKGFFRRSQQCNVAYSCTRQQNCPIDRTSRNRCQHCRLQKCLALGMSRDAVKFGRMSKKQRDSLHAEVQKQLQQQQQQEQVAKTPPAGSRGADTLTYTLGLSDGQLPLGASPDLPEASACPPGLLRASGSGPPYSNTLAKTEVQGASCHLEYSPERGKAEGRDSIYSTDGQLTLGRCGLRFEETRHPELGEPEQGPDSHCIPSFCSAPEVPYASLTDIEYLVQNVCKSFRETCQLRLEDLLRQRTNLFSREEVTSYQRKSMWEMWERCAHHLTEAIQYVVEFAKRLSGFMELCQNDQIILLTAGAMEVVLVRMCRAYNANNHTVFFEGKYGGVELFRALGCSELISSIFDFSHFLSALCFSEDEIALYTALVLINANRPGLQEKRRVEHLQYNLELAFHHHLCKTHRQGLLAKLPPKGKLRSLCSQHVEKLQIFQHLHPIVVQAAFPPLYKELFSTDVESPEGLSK
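ROR gamma transcriptional activity was tracked as Gal4-UAS luciferase output in stably transfected Drosophila Schneider cells, with compound added 1 hr before 700 uM copper sulfate induction and a 20 hr ambient-temperature incubation.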
GLP1R ag: activates the human GLP-1 receptor; P43220; HEK293 GLP-1R CRE-luciferase, luminescence, 4-6 h; cells express a hypersensitive GLP-1R form; Potency, µM (doses to about 45.6 µM), for inactives: at the highest dose activation, usual class: activators; 380,000 compounds, 0.007% hits; AID 624172; note: % of control where 0% means no effect
GLP-1R inv ag: inverse agonists of human GLP-1 receptor; P43220; HEK293 GLP-1R CRE-luciferase, luminescence, 24 h; GLP-1R form is constitutively active; Potency, µM (highest dose often 38.3 µM), for inactives: top-dose activity change, negative = inhibition, most hits filed as inhibitors; 410,000 compounds, 1.6% hits; AID 624417; note: % is set by controls: 0 for no effect and ±100 for the full control effect; nearly all actives have a fitted effect of over 55% in size
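HEK293 cells stably co-expressing a cAMP-responsive luciferase reporter and constitutively active GLP-1R were seeded, incubated 12 h, then exposed to compounds for 24 h at 37 C. Luminescence was read 12 min after detection reagent; inverse agonists lower signal.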
Numbers without * were called inactive; ? = inconclusive; nt = not tested or not shown; [ ] = remark or other dose. Rows were chosen to be rich in hits. Some 5.9% of all compounds tested hit in one or more screens of this group. Calls come from the whole dose curve; as a rule, active = well fitted curve in the direction sought with a large enough effect; inconclusive = small, poorly fitted or top-dose-only effect, or another doubt; inactive = no such curve, though single readings can be large; an effect the other way counts as inactive or inconclusive. Potency is the fitted concentration of half-maximal effect.

SMILES	Gal4-VP16 FLuc	GLP1R cytotox	RORgamma inh	GLP1R ag	GLP-1R inv ag
S=C1NC[C@H](Cc2ccccc2)N1CCCCC1CCCCC1	5µM*	-5%	0.71µM*	14%	?
Cc1ccc(NC(=O)C2CCCN2S(=O)(=O)c2cccc3nsnc23)c(Br)c1 (centres undefined)	nt	-7%	nt	nt	6%
COCCNC(=S)N/N=C/c1c2ccccc2cc2ccccc12	?	?	7.1µM*	20%	?
COc1ccccc1C(=O)Nc1ccc(N2CCN(Cc3ccccc3)CC2)cc1	0%	-7%	-15%	-2%	11µM*
CCOC(=O)c1c(-c2ccc(OC)cc2)csc1/N=C/N(C)C	0%	-6%	7%	0%	4%
O=c1c2c(-c3ccc(Cl)cc3)ccnc2[nH]n1-c1ccccc1	nt	2%	nt	-2%	3%
Cn1c(=O)c2c(nc(N3CCN(Cc4ccccc4)CC3)n2CC(=O)c2ccccc2)n(C)c1=O	nt	-4%	nt	0%	0%
COc1ccc(NC(=S)NCCc2c[nH]c3ccc(OC)cc23)c(OC)c1	?	1%	14µM*	7%	-2%
O=C(NC(=S)Nc1cccc(Cl)c1N1CCCCC1)c1ccco1	7.1µM*	?	4µM*	4%	-23%
CCC1=NN(C(=O)c2ccccc2O)C(O)(c2ccccc2)C1 (centres undefined)	7.9µM*	17%	5µM*	-2%	?
Cc1ccc(S(=O)(=O)NNC(=S)Nc2ccc(Cl)cc2)cc1	-6%	?	-29%	-2%	?
N=c1ccn(Cc2ccc(Cl)cc2)cc1	-15%	4%	-35%	-7%	?
C[C@H](OC(=O)NCc1ccc(C(F)(F)F)cc1)[C@@H]1O[C@@]2(C)CCC[C@@H]1O2	nt	1%	nt	-2%	?
Cc1cccc(NC(=S)NC2CCCC2)c1C	7.1µM*	-16%	7.1µM*	10%	-22%
O=S(=O)(NCC1CCCO1)c1ccc(-c2ccc(S(=O)(=O)NCC3CCCO3)cc2)cc1 (centres undefined)	5.6µM*	11%	4.5µM*	6%	-2%
Cc1cc(OCC(=O)Nc2nc3c(s2)CCCC3)cc(C)c1Cl	nt	2%	nt	nt	3%
O=C(N/N=C/c1cc(Cl)cc(Cl)c1O)c1ccncc1	?	23%	3.2µM*	14%	?
C=CCn1c(N)c(-c2nc3ccccc3n2C)sc1=S	?	1%	-160%	1%	0%
COc1ccc(C(=O)NC(=S)NCc2ccco2)cc1Br	6.3µM*	9%	3.5µM*	2%	1%
O=CCCCC=O	2%	nt	-9%	11%	nt
COc1ccc(CNCC(O)COc2cccc3c2OC(C)(C)C3)cc1 (centres undefined)	10µM*	17%[0.307 µM]	-12%	9%	1%[0.307 µM]
O=C(NCc1ccc2[nH]c3c(c2c1)CCCC3)N1CCOCC1	-1%	nt	-1%	nt	nt
O=C(CSc1cccc[n+]1[O-])Nc1ccccc1C(F)(F)F	nt	1%	nt	9%	31%
CC(C)(C)C(=O)NC(=S)Nc1ccc(Cc2ccncc2)cc1	13µM*	13%	13µM*	2%	?
CCCCC/C=C\C/C=C\CCCCCCCCCC(=O)NC(C)C(=O)O (centres undefined)	3%	nt	3%	nt	nt
SMILES	Gal4-VP16 FLuc	GLP1R cytotox	RORgamma inh	GLP1R ag	GLP-1R inv ag
CC(C)c1ccc(NC(=S)N2CCN(Cc3ccccc3)CC2)cc1	?	-13%	7.9µM*	-3%	?
COC(=O)c1ccccc1NC(=O)CSc1cc(-c2ccccc2)nc(C)n1	nt	-2%	nt	nt	0%
O=C(Nc1ccccc1N1CCCCC1)c1ccco1	-1%	-13%	4%	0%	11µM*
N=c1n(CCN2CCOCC2)c2ccccc2n1CC(=O)c1ccc(Cl)c(Cl)c1	4µM*	-24%	?	1%	?
N#Cc1c(N)nc(SCc2ccccn2)c(C#N)c1-c1cccs1	-15%	9%	13µM*	1%	92%
COc1ccc(CCCc2nnc(SCC(=O)Nc3cc(F)ccc3C)o2)cc1	nt	-3%	nt	nt	2%
CCOC(=O)c1c(-c2ccccc2)oc2ccc(O)c(CN3CCN(C)CC3)c12	-9%	?	1%	15%	3.2µM*
CN(C)C(=O)c1ccc2c(c1[N+](=O)[O-])C(=O)c1ccccc1C2=O	3.5µM*	-17%	2.2µM*	-2%	12%
Cc1ccc(CN(Cc2ccco2)C(=O)COc2cccc(C)c2C)o1	nt	4%	nt	nt	11µM*
CCN(CC)C(=O)c1sc2c(c1C)c(=O)n(-c1ccc(C)c(C)c1)c(=O)n2Cc1cc(=O)n2c(C)cccc2n1	nt	-17%	nt	nt	9%
COc1ccc(SCC(Cc2ccccc2)N2CCN(CCc3ccccc3)CCC2=O)cc1 (centres undefined)	-10%	nt	?	nt	nt
CCNc1ncc2nc(-c3ccc(F)cc3)c(=O)n(Cc3ccc(F)cc3)c2n1	3%	nt	-17%	nt	nt
Cc1ccc(C)c(/C=N/NC(=S)NC(C)C)c1	3.2µM*	-27%	2.2µM*	19%	?
